The text below walks through data of PubChem BioAssay.

Activity calls are given as the source filed them. Unless noted, no rule for the calls is given here.

Experiment [1] in a line: HepG2 liver cancer cell viability effects, profiling panel, resazurin fluorescence, 24 h, PK04 Diversity Set (AID 1172). Also: test concentration not given here. Particulars: higher = more signal. Background: The colour change of resazurin is a common sign of viable cells or microbes.
Experiment [2] in a line: basal S. cerevisiae growth modulation, no modifier, primary screen, OD600, strain BY4716, 24 h, basal condition (AID 1173). Particulars: OD600, 24 h, higher = more signal, called active from +8 up or from −8 down.
Experiment [3] is described as follows: MM1S myeloma cell viability, profiling panel, resazurin fluorescence, basal, 24 h, PK04 Diversity Set (AID 1174).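 Also: MM1S multiple myeloma cell line; test concentration not given here.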 Particulars: higher = more signal, called active from +8 up or from −8 down.
Experiment [4] deals with Dihydroorotate dehydrogenase (quinone), mitochondrial (Plasmodium falciparum (isolate 3D7)) (UniProt Q08210). The experiment is described as follows: PfDHODH enzyme inhibitors, primary screen, biochemical, C-terminal His tag, absorbance 600 nm (AID 1175).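 Also: recombinant parasite enzyme with a five histidine tag at its C terminus; test concentration not given here.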 Particulars: DCIP absorbance 600 nm, higher = more signal, called active from +8 up or from −8 down.
Dihydroorotate dehydrogenase (quinone), mitochondrial (Plasmodium falciparum (isolate 3D7)), sequence (Q08210 whole entry, looked up): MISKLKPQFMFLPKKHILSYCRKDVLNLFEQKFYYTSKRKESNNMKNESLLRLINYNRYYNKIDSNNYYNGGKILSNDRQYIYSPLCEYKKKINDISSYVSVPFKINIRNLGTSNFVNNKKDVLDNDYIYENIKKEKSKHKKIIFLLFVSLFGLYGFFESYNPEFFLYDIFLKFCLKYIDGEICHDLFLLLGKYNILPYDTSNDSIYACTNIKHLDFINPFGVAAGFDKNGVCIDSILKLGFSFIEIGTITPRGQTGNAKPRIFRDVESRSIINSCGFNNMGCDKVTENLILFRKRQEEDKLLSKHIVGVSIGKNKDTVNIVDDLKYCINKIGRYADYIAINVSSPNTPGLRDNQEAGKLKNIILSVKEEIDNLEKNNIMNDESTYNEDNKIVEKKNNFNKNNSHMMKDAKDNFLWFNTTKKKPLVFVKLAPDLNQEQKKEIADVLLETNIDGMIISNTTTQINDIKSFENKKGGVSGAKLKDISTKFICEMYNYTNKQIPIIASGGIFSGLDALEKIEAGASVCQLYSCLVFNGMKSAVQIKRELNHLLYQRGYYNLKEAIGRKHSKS
Experiment [5] can be described thus: P. aeruginosa biofilm formation inhibitors, primary screen, strain PAO1, LB-PBS medium, absorbance 600 nm (AID 1176). Also: test concentration not given here. Particulars: P. aeruginosa PAO1 growth/biofilm, A600, 12 h; higher = more signal.
Experiment [6] in a line: S. cerevisiae RM11-1a growth modifiers, primary screen, strain RM11-1a, OD600, basal, 24 h (AID 1177).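 Also: cultures grown under basal conditions with no added stressor; test concentration not given here.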 Conditions: OD600, 24 h, higher = more signal, called active from +8 up or from −8 down.
Experiment [7] can be described thus: E. coli acrAB mutant growth effects, primary screen, E. coli filamentation inducers, strain DRC39, OD650, 24 h (AID 1178).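 Also: growth measured as culture turbidity by optical density at 650 nm; test concentration not given here.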 Conditions: higher = more signal, called active from +8 up or from −8 down.
A short description of experiment [8]: E. coli acrAB mutant growth effects, primary screen, E. coli filamentation inducers, strain DRC39, OD650, 48 h (AID 1179).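 Also: screen aims at cell division blockers that make cells filament.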 Particulars: E. coli DRC39 delta-acrAB growth, higher = more signal, called active from +8 up or from −8 down.
Experiment [9] can be described thus: RPMI8226 myeloma cell viability, profiling panel, resazurin fluorescence, basal, 24 h, PK04 Diversity Set (AID 1180).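 Also: RPMI8826 multiple myeloma cell line at 5000 cells per well; test concentration not given here.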 Particulars: higher = more signal.
Experiment [10] concerns the target E3 ubiquitin-protein ligase XIAP (Homo sapiens) (UniProt P98170). The experiment is described as follows: XIAP binders, primary screen, biophysical, small-molecule microarray, fluorescence 635 nm (AID 1181).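 Also: score merges 667 nm emission and signal to noise over triplicate slides.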 Particulars: small-molecule microarray binding, higher = more signal.

E3 ubiquitin-protein ligase XIAP (Homo sapiens), sequence (P98170 whole entry, looked up): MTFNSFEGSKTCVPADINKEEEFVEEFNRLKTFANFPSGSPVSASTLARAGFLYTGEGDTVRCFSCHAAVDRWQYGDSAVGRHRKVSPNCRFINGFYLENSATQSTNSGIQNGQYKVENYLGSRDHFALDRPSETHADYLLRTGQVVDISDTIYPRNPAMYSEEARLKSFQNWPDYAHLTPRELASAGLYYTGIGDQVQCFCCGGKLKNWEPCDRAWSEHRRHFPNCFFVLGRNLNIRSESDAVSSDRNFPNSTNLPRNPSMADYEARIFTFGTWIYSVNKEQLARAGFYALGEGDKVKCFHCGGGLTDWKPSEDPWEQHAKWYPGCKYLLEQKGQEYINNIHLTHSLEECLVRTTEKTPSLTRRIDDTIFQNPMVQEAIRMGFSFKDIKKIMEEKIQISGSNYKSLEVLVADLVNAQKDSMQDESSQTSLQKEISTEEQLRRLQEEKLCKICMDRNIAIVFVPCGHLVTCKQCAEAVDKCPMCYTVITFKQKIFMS

Take `CCCCC(=C=CC[C@@H](O)c1ccccc1OCCO)CCO`: the z-score was -0.202 in experiment [1]; -2.07 (inactive) in experiment [2]; 0.684 (inactive) in experiment [3]; 0.118 (inactive) in [5]; 0.853 (inactive) in [6]; 0.132 (inactive) in experiment [7]. In addition, the z-score in [8] is -0.0575 (inactive); in experiment [9], -0.552. Moreover, the composite z-score in experiment [4] was -0.782 (inactive); in experiment [10] it was -0.24.
Consider `Cc1ccc(C(C)CC(O)C2C=CC3C(=O)N(C)C(=O)C3N2NC(=O)OC(C)(C)C)o1` (stereo not given), for which the z-score in experiment [1] was -0.427; in experiment [2], -0.626 (inactive); in experiment [3], -0.076 (inactive); in experiment [5] it was 0.434 (inactive); in experiment [6], 0.66 (inactive); in experiment [7], -0.107 (inactive). Further, the z-score is -0.354 (inactive) in experiment [8] and 0.0437 in experiment [9]. Also, the composite z-score in experiment [4] is -0.166 (inactive); in experiment [10], 0.12.
Take `CN1C(=O)C2C=CC(C(O)Cc3ccccc3)N(Nc3ccccc3)C2C1=O` (stereo not given): the z-score in [1] is -0.355; in experiment [2], -0.836 (inactive); in experiment [3], -0.808 (inactive); in [5], 1.07 (inactive); in experiment [6], 0.217 (inactive); in experiment [7], -0.553 (inactive). Also, the figures for the z-score in experiment [8] and in experiment [9] were -0.801 (inactive) and -0.541, respectively. Further, the composite z-score in experiment [4] is 0.295 (inactive); in experiment [10], -0.189.
As for `OC([C@@H]1CC(c2ccccc2)=NO1)[C@H]1CC(c2ccccc2)=NO1` (stereo not given in full), the z-score in experiment [1] was 0.447; in experiment [2], -1.39 (inactive); in experiment [3], 0.129 (inactive); in [5], -0.0704 (inactive); in experiment [6], 1.16 (inactive); in [7], 2.32 (inactive). The z-score in experiment [8] was 1.16 (inactive); in [9], 0.236. The composite z-score in [4] was -0.543 (inactive); in experiment [10], -0.159.
Turning to `O=C1NC(=O)C2C1C=CC(C(O)c1cccc3ccccc13)N2Nc1ccccn1` (stereo not given), the z-score in [1] is -0.692; in experiment [2], 0.268 (inactive); in [3], -1.74 (inactive); in experiment [5] it was 0.226 (inactive); in experiment [6] it was 0.798 (inactive); in experiment [7] it was -0.334 (inactive). In addition, the z-score was 0.638 (inactive) in experiment [8] and -0.94 in experiment [9]. Further, the composite z-score in [4] is 0.305 (inactive); in experiment [10], 0.276.
In the case of `COc1ccc(C(=O)Nc2cccc(CN3C(=O)[C@]4(O[C@H](CCO)[C@@H]([Si](C)(C)c5ccc(OC)cc5)[C@@H]4C)c4ccccc43)c2)cc1`, the z-score in experiment [1] is -6.28; in experiment [2], -3.7 (inactive); in experiment [3], -9.11 (active); in experiment [5] it was 1.01 (inactive); in experiment [6] it was 4.05 (inactive); in [7], 0.127 (inactive). The z-score in experiment [8] is -0.903 (inactive); in experiment [9] it was -6.27. Besides, the composite z-score was 0.255 (inactive) in experiment [4] and 0.0847 in experiment [10].
Consider `COCCCNC(=O)[C@@]1(Cc2ccccc2)N=C(c2ccc(OCCCO)cc2)O[C@H]1c1ccccc1`, for which the z-score was 0.625 in [1]; -1.05 (inactive) in [2]; -0.0938 (inactive) in experiment [3]; 0.19 (inactive) in [5]; -0.82 (inactive) in experiment [6]; 0.385 (inactive) in experiment [7]. The z-score was -0.456 (inactive) in experiment [8] and 0.297 in experiment [9]. Moreover, the composite z-score in [4] is 0.282 (inactive); in [10], -0.0376.
Regarding `O=C(O)[C@@]1(CCS(=O)(=O)c2ccccc2)COC(c2ccc(OCCCO)cc2)=N1`, the z-score in experiment [1] is 0.444; in [2], 0.0291 (inactive); in [3], -0.21 (inactive); in experiment [5] it was -0.347 (inactive); in experiment [6], -0.197 (inactive); in experiment [7] it was -0.43 (inactive). In addition, the values for the z-score in experiment [8] and in [9] were -0.216 (inactive) and 0.0149, respectively. Further, the composite z-score in [4] was 0.0614 (inactive); in experiment [10] it was 0.0767.
For the compound `COc1cc2c(cc1OC)CN(C(=O)[C@H]1[C@@H]3C(=O)O[C@@H](c4ccccc4)[C@@H](c4ccccc4)N3[C@@H](c3ccc(O)cc3)[C@]13C(=O)Nc1ccc(C#CCNC(N)=O)cc13)CC2`, the z-score in experiment [1] is 0.543; in experiment [2], 0.16 (inactive); in [3], 0.187 (inactive); in experiment [5], 0.305 (inactive); in experiment [6], 0.0092 (inactive); in experiment [7] it was 0.537 (inactive). Further, the z-score in experiment [8] is 0.0455 (inactive); in experiment [9] it was 0.592. Further, the composite z-score is -2.16 (inactive) in experiment [4] and -0.202 in experiment [10].
As to `CC(C)[C@@H](CO)NC(=O)[C@H]1[C@@H](c2ccccc2)N(c2ccccc2)O[C@@H]1C`, the z-score in experiment [1] was 0.872; in experiment [2] it was -2.53 (inactive); in experiment [3] it was 0.751 (inactive); in experiment [5] it was 0.0573 (inactive); in [6], 1.2 (inactive); in experiment [7] it was -0.323 (inactive). The z-score in experiment [8] was 0.506 (inactive); in [9], 0.566. Further, the composite z-score is -0.857 (inactive) in [4] and -0.0999 in [10].
Take `CS(=O)(=O)CCOC(=O)C1=CC(CCCO)=CC(c2ccc(CN3CCCC3)cc2)N(Cc2cc3c(cc2Br)OCO3)C=C1C(=O)OCCS(C)(=O)=O` (stereo not given): the z-score is 0.0305 in [1]; -3.3 (inactive) in experiment [2]; 0.56 (inactive) in experiment [3]; -0.66 (inactive) in [5]; 0.526 (inactive) in [6]; 0.549 (inactive) in experiment [7]. Moreover, the z-score is 0.325 (inactive) in [8] and 1.31 in experiment [9]. Besides, the composite z-score in experiment [4] was -4.55 (inactive); in experiment [10], -0.0773.
`COc1ccc(C(=O)O[C@H]2CC[C@]3(C)C4=C(CCC3C2(C)C)[C@]2(C)CC[C@H]([C@H](C)CCCC(C)C)[C@@]2(C)CC4)cc1` (stereo not given in full): the z-score in experiment [1] is 1.09; in experiment [2] it was 1.77 (inactive); in [3] it was 0.873 (inactive); in experiment [5] it was 0.814 (inactive); in experiment [6], -1.09 (inactive); in experiment [7] it was 1.25 (inactive). The z-score is 1.11 (inactive) in experiment [8] and 1.37 in experiment [9]. Besides, the composite z-score in experiment [4] was -1.74 (inactive); in [10], -0.142.
As for `CCCCCC1=C2CNC(CCC)(C(=O)OC)C=C2C(C)C1=O` (stereo not given), the z-score was -1.08 in experiment [1]; 0.381 (inactive) in [2]; -1.34 (inactive) in [3]; 0.796 (inactive) in experiment [5]; 0.891 (inactive) in experiment [6]; 0.0107 (inactive) in experiment [7]. The z-score in experiment [8] was 0.56 (inactive); in [9], -0.888. The composite z-score in experiment [4] is -1.62 (inactive); in experiment [10], 0.347.
